Measurements taken from PubChem BioAssay (NCI).
Several values for one entry are separate records, joined by “and”; a condition that tells them apart may be missing. Equal values may be shown once. The panel holds about 83,000 compounds, 20% with a hit somewhere; the sample as a whole holds those more often.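 Activity criterion: percent growth below 10, measured after cells in 96-well plates were exposed to a single compound concentration for 48 hours.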 Activity calls are given as the source filed them.

Assays:
Assay in all cases: NCI-60 one-dose screen, 48 h (100 = growth as untreated, 0 = no growth, -100 = all killed)
Conditions in all cases: 10 µM unless noted
NCI-H23 lung = tested on: NCI-H23 lung
NCI-H226 lung = tested on: NCI-H226 lung
NCI-H322M lung = tested on: NCI-H322M lung
HOP-62 NSCLC = tested on: HOP-62 NSCLC
NCI-H460 lung = tested on: NCI-H460 lung
HOP-92 NSCLC = tested on: HOP-92 NSCLC
NCI-H522 lung = tested on: NCI-H522 lung
A549/ATCC NSCLC = tested on: A549/ATCC NSCLC
786-0 renal = tested on: 786-0 renal
COLO 205 colon = tested on: COLO 205 colon
DU-145 prostate = tested on: DU-145 prostate
K-562 leukemia = tested on: K-562 leukemia
MALME-3M melanoma = tested on: MALME-3M melanoma
MDA-MB-231 breast = tested on: MDA-MB-231 breast
RXF 393 renal = tested on: RXF 393 renal
SF-268 CNS = tested on: SF-268 CNS
SF-295 CNS = tested on: SF-295 CNS
SF-539 CNS = tested on: SF-539 CNS
UACC-257 melanoma = tested on: UACC-257 melanoma
M14 melanoma = tested on: M14 melanoma

Measured: growth

N#Cc1c(N)nnn1Cc1cc(=O)oc2ccc(O)cc12
inactive: NCI-H23 lung 106% | NCI-H226 lung 95.7% | NCI-H322M lung 110% | HOP-62 NSCLC 106% | NCI-H460 lung 107% | HOP-92 NSCLC 95.7% | NCI-H522 lung 89.6% | A549/ATCC NSCLC 98.7% | 786-0 renal 106% | COLO 205 colon 118% | DU-145 prostate 108% | K-562 leukemia 96.1% | MALME-3M melanoma 108% | MDA-MB-231 breast 112% | RXF 393 renal 98.8% | SF-268 CNS 103% | SF-295 CNS 102% | SF-539 CNS 104% | UACC-257 melanoma 101% | M14 melanoma 105%

COc1ccc(-c2c[nH]c(C(=O)O)c2-c2cc(OC)c(OC)c(OC)c2)cc1
inactive: NCI-H23 lung 48.5% | NCI-H226 lung 88.9% | NCI-H322M lung 47.9% | HOP-62 NSCLC 37.3% | NCI-H460 lung 14.4% | HOP-92 NSCLC 32.2% | NCI-H522 lung 28.1% | A549/ATCC NSCLC 49.4% | 786-0 renal 31.3% | COLO 205 colon 14.7% | DU-145 prostate 49% | K-562 leukemia 11.7% | MALME-3M melanoma 33.7% | MDA-MB-231 breast 57.7% | SF-268 CNS 64.9% | SF-295 CNS 23.6% | UACC-257 melanoma 78.8% | M14 melanoma 45.7%
active: RXF 393 renal -3.91% | SF-539 CNS 2.29%

O=C1Nc2ccccc2/C1=C/c1cccn1CCCCCn1c2ccccc2c(=O)c2ccccc21
inactive: NCI-H23 lung 69.6% | NCI-H226 lung 70% | NCI-H322M lung 98.8% | HOP-62 NSCLC 58.3% | NCI-H460 lung 95.9% | HOP-92 NSCLC 65.5% | NCI-H522 lung 66.3% | A549/ATCC NSCLC 81.4% | 786-0 renal 105% | COLO 205 colon 56.2% | DU-145 prostate 97.9% | K-562 leukemia 52.1% | MALME-3M melanoma 84.5% | MDA-MB-231 breast 69.3% | RXF 393 renal 89.2% | SF-268 CNS 83.3% | SF-295 CNS 93.1% | SF-539 CNS 94.2% | UACC-257 melanoma 106% | M14 melanoma 73.3%

CCN1C(=O)N(c2ccccc2)C2NC(=S)N(/N=C/C=C/c3ccccc3)C21 (stereo not given)
inactive: NCI-H23 lung 21.1% | NCI-H322M lung 50.4% | HOP-62 NSCLC 37.9% | HOP-92 NSCLC 28.8% | NCI-H522 lung 14.8% | A549/ATCC NSCLC 24.9% | 786-0 renal 37.2% | MALME-3M melanoma 45.8% | MDA-MB-231 breast 15.7% | SF-268 CNS 31.9% | UACC-257 melanoma 39.5%
active: NCI-H226 lung 2.92% | NCI-H460 lung 8.06% | COLO 205 colon -8.16% | DU-145 prostate 8.79% | K-562 leukemia 8.8% | RXF 393 renal 9.01% | SF-295 CNS 2.91% | SF-539 CNS -27% | M14 melanoma 0.94%

Cc1ccc(-c2nc3nc(-c4ccc(Cl)cc4)nc(N4CCCNCC4)c3o2)cc1
inactive: NCI-H23 lung 96.4% | NCI-H226 lung 111% | NCI-H322M lung 17.4% | HOP-62 NSCLC 97.6% | HOP-92 NSCLC 83.6% | NCI-H522 lung 62.2% | MALME-3M melanoma 91.8% | RXF 393 renal 80.2% | SF-268 CNS 97% | SF-295 CNS 85.3% | UACC-257 melanoma 103%
active: NCI-H460 lung -81.6% | A549/ATCC NSCLC -81.6% | 786-0 renal -82.9% | COLO 205 colon -66.4% | DU-145 prostate -21.9% | K-562 leukemia -56.7% | MDA-MB-231 breast -75.7% | SF-539 CNS -96.1% | M14 melanoma -75.9%

O=C1c2cc3c(cc2-c2c1c1ccc(Cl)cc1c(=O)n2CCCn1ccnc1)OCO3
inactive: NCI-H322M lung 10.5% | A549/ATCC NSCLC 19.6% | COLO 205 colon 14.5% | MDA-MB-231 breast 46.4%
active: NCI-H23 lung -38.2% | NCI-H226 lung 1.03% | HOP-62 NSCLC 5.44% | NCI-H460 lung 2.4% | HOP-92 NSCLC -2.88% | NCI-H522 lung -26.1% | 786-0 renal -40.9% | DU-145 prostate -42.2% | K-562 leukemia 1.87% | MALME-3M melanoma -24.6% | RXF 393 renal -36.7% | SF-268 CNS 8.11% | SF-295 CNS -10.1% | SF-539 CNS -50.3% | UACC-257 melanoma -3.1% | M14 melanoma -28.6%

O=C1/C(=C/c2cn(-c3ccccc3)nc2-c2ccccc2)SC(=S)N1c1ccc(Cl)cc1
inactive: NCI-H23 lung 87.5% | NCI-H226 lung 71.2% | NCI-H322M lung 64.8% | HOP-62 NSCLC 52.7% | NCI-H460 lung 47.5% | HOP-92 NSCLC 43.3% | NCI-H522 lung 83.7% | A549/ATCC NSCLC 68.8% | 786-0 renal 85.5% | COLO 205 colon 111% | DU-145 prostate 74.6% | K-562 leukemia 63.8% | MALME-3M melanoma 95.4% | MDA-MB-231 breast 79.8% | RXF 393 renal 88.4% | SF-268 CNS 62.5% | SF-295 CNS 44.6% | SF-539 CNS 84.2% | UACC-257 melanoma 89.8% | M14 melanoma 65.8%

N=C(N)c1ccc(-c2ccc(-c3ccc(Cl)c(Cl)c3)s2)cc1
inactive: NCI-H23 lung 63.1% | NCI-H226 lung 98.9% | HOP-62 NSCLC 40.8% | HOP-92 NSCLC 74.4% | MALME-3M melanoma 78.7% | RXF 393 renal 77.9% | SF-268 CNS 56.2% | SF-295 CNS 35.5% | SF-539 CNS 52.7% | UACC-257 melanoma 96.6% | M14 melanoma 38.1%
active: NCI-H322M lung -3.21% | NCI-H460 lung -58.7% | NCI-H522 lung -38.4% | A549/ATCC NSCLC -51.9% | 786-0 renal -3.47% | COLO 205 colon -17.9% | DU-145 prostate -88.9% | K-562 leukemia -11.6% | MDA-MB-231 breast -20.2%

Cc1c(C(C)(C)O)cn2ncnc(Oc3ccc(NC(=O)Nc4ccc(Cl)c(C(F)(F)F)c4)cc3)c12
inactive: NCI-H23 lung 23.6% | NCI-H226 lung 65.5% | NCI-H322M lung 56.7% | HOP-62 NSCLC 65.4% | NCI-H460 lung 13.1% | NCI-H522 lung 11.6% | A549/ATCC NSCLC 32.8% | 786-0 renal 26.5% | COLO 205 colon 45.6% | DU-145 prostate 57.6% | K-562 leukemia 14.9% | MALME-3M melanoma 51.2% | MDA-MB-231 breast 32.2% | RXF 393 renal 39% | SF-268 CNS 45.3% | SF-295 CNS 16% | SF-539 CNS 25.9% | UACC-257 melanoma 66.5% | M14 melanoma 36.7%
active: HOP-92 NSCLC 4.28%

COc1ccc(C/C(C)=C(\c2ccc(O)cc2)c2ccc(OCCCN(C)C)cc2)cc1
inactive: NCI-H23 lung 91.8% | NCI-H226 lung 94.2% | NCI-H322M lung 94% | HOP-62 NSCLC 111% | NCI-H460 lung 93.7% | HOP-92 NSCLC 68.7% | NCI-H522 lung 91.5% | A549/ATCC NSCLC 90.6% | 786-0 renal 101% | COLO 205 colon 97% | DU-145 prostate 101% | K-562 leukemia 70.4% | MALME-3M melanoma 97.1% | MDA-MB-231 breast 106% | RXF 393 renal 89.5% | SF-268 CNS 88.1% | SF-295 CNS 104% | SF-539 CNS 107% | UACC-257 melanoma 92.4% | M14 melanoma 99.4%

O=C1OCC2=C1C(c1cccc([N+](=O)[O-])c1)c1cc3c(cc1N2CCO)CCC3 (stereo not given)
inactive: NCI-H23 lung 23.2% | NCI-H226 lung 38.2% | NCI-H322M lung 37.2% | HOP-62 NSCLC 31.3% | HOP-92 NSCLC 51.4% | A549/ATCC NSCLC 11.7% | 786-0 renal 25.2% | MALME-3M melanoma 38.9% | MDA-MB-231 breast 30% | RXF 393 renal 27.8% | SF-268 CNS 33.1% | UACC-257 melanoma 69.9%
active: NCI-H460 lung 3.63% | NCI-H522 lung -4.9% | COLO 205 colon -27.1% | DU-145 prostate 3.17% | K-562 leukemia 7.29% | SF-295 CNS -11.7% | SF-539 CNS -16.4% | M14 melanoma 3.09%

COc1ccc2c(c1)c(-c1nc(-c3c[nH]c4c(Cl)nccc34)cs1)cn2C
inactive: NCI-H23 lung 73.9% | NCI-H226 lung 37.2% | NCI-H322M lung 91.3% | HOP-62 NSCLC 92.6% | NCI-H460 lung 31.1% | HOP-92 NSCLC 76.1% | NCI-H522 lung 86.6% | A549/ATCC NSCLC 84.7% | 786-0 renal 124% | COLO 205 colon 93.9% | DU-145 prostate 90% | K-562 leukemia 90.8% | MALME-3M melanoma 117% | MDA-MB-231 breast 52.2% | RXF 393 renal 83.2% | SF-268 CNS 111% | SF-295 CNS 97.2% | SF-539 CNS 89.7% | UACC-257 melanoma 100% | M14 melanoma 90.8%

CC(=O)N1N=C(c2ccc(Nc3nc(Nc4ccc(F)cc4)nc(Nc4ccc(F)cc4)n3)cc2)CC1c1ccccc1 (stereo not given)
inactive: NCI-H23 lung 90% | NCI-H226 lung 102% | NCI-H322M lung 92.5% | HOP-62 NSCLC 85.9% | NCI-H460 lung 92.3% | HOP-92 NSCLC 58.3% | NCI-H522 lung 89.4% | A549/ATCC NSCLC 86.4% | 786-0 renal 78.5% | COLO 205 colon 68.5% | DU-145 prostate 116% | K-562 leukemia 80.1% | MALME-3M melanoma 76.2% | MDA-MB-231 breast 80.1% | RXF 393 renal 60.6% | SF-268 CNS 86.1% | SF-295 CNS 132% | SF-539 CNS 110% | UACC-257 melanoma 108% | M14 melanoma 85%

COc1cc(CNC(=O)CCCC/C=C/C(C)C)ccc1O
inactive: NCI-H23 lung 101% | NCI-H226 lung 94.2% and 92.4% | NCI-H322M lung 124% and 88.7% | HOP-62 NSCLC 89% and 104% | NCI-H460 lung 106% and 114% | HOP-92 NSCLC 84.4% | NCI-H522 lung 83.1% and 75.5% | A549/ATCC NSCLC 106% and 115% | 786-0 renal 107% and 101% | COLO 205 colon 101% and 111% | DU-145 prostate 112% and 120% | K-562 leukemia 84.1% and 93.3% | MALME-3M melanoma 154% and 95.6% | MDA-MB-231 breast 85.1% and 83.3% | SF-268 CNS 84.9% and 91.6% | SF-295 CNS 128% and 107% | SF-539 CNS 95.6% and 90.7% | UACC-257 melanoma 119% and 112% | M14 melanoma 117% and 99.5%
-46.1% (active) and 98.6% (inactive): RXF 393 renal
